Source: PubChem BioAssay (Tox21)
Results filed as inconclusive are left out. Entries that show only a call come without a potency. Unmarked numbers belong to inactive results. Active and inactive are the calls of the source. Calls follow the shape of the dose curve; as a rule, active = well fitted inhibition curve with a large enough effect in the signal ratio in the repeat runs (not every such curve was filed as active); inconclusive = weak or mixed curves, or effect the other way; inactive = flat fitted curve, though single readings scatter; the % refers to the signal ratio.

Test: cAMP Responsive Elements (CRE) small molecule antagonists, cell-based qHTS assay (AID 1963591)
Conditions: CRE-bla HEK293T, beta-lactamase FRET ratio; series mostly up to 92.4 µM
In short: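 CRE-bla HEK293T cells were plated 18 h at 37 °C/5% CO2, pinned with compound in DMSO, then stimulated with NKH477 at 0.25 uM final for 3 h. LiveBLAzer B/G FRET substrate was added and plates incubated 2 h at room temperature.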

SMILES	Potency	activity change, negative = inhibition
O=c1[nH]c(=O)n([C@H]2C[C@H](O)[C@@H](CO)O2)cc1I	inactive	
CC[N+](CC)(CC)CCOc1cccc(OCC[N+](CC)(CC)CC)c1OCC[N+](CC)(CC)CC	inactive	
C[N+]1(C)[C@@H]2CC(OC(=O)[C@H](CO)c3ccccc3)C[C@H]1[C@@H]1O[C@@H]12 (stereo partly specified)	inactive	
C[C@@H]1C[C@H]2[C@@H]3CCC4=CC(=O)C=C[C@]4(C)[C@@]3(F)[C@@H](O)C[C@]2(C)[C@H]1C(=O)CO	inactive	
C[C@H]1C[C@H]2[C@@H]3CCC4=CC(=O)C=C[C@]4(C)[C@@]3(F)[C@@H](O)C[C@]2(C)[C@@]1(O)C(=O)COP(=O)(O)O	inactive	
C[N+](C)(C)CC(O)CC(=O)[O-] (stereo unspecified)	inactive	
CC1=NS(=O)(=O)c2cc(Cl)ccc2N1	inactive	
CC(C)NCC(O)c1ccc(NS(C)(=O)=O)cc1 (stereo unspecified)	inactive	
CC[C@H]1OC(=O)[C@H](C)[C@@H](O[C@H]2C[C@@](C)(OC)[C@@H](O)[C@H](C)O2)[C@H](C)[C@@H](O[C@@H]2O[C@H](C)C[C@H](N(C)C)[C@H]2O)[C@](C)(OC)C[C@@H](C)C(=O)[C@H](C)[C@@H](O)[C@]1(C)O	inactive	
CC[C@H]1OC(=O)[C@H](C)[C@@H](O[C@H]2C[C@@](C)(OC)[C@@H](O)[C@H](C)O2)[C@H](C)[C@@H](O[C@@H]2O[C@H](C)C[C@H](N(C)C)[C@H]2O)[C@](C)(O)C[C@@H](C)C(=O)[C@H](C)[C@@H](O)[C@]1(C)O	inactive	
NCCCNCCSP(=O)(O)O		10.3% [at 8.39 µM]
